# The campaign covered roughly 290,000 compounds. About 11,000 (3.8%) were called active.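 Rule for the calls: active = mean replicate inhibition above about 79%, with every replicate also reaching it (limit read from the data); inconclusive = only one of the two criteria met; inactive = mean below limit and not every replicate reaching it.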 This excerpt belongs to a sample that is enriched for actives.
# Target: FAD-linked sulfhydryl oxidase ALR (Homo sapiens) (UniProt P55789)
# Assay: inhibitors of human ALR sulfhydryl oxidase, primary screen, biochemical, H2O2 detection, HRP-luminol luminescence, single point (AID 485317)
# Details: purified ALR, DTT oxidation, stronger effect = higher value, concentration not given here
# FAD-linked sulfhydryl oxidase ALR (Homo sapiens), sequence (P55789 whole entry, looked up): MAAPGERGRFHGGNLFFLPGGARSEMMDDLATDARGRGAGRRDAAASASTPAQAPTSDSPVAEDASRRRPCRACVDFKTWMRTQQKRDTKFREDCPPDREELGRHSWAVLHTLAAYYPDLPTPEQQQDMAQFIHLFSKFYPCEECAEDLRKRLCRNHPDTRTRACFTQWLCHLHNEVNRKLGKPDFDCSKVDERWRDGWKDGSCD
row,Structure (SMILES),inhibition
1,COc1cccc(-c2ccc(SCC(=O)N3CCN(c4ccccc4)CC3)nn2)c1,88.3% (active)
2,COc1cc(OC)cc(-c2cc3ccc(F)cc3cn2)c1,0.168% (inactive)
3,Cc1cc(NC(=O)CSc2nnc(-c3ccco3)n2N)no1,-0.748% (inactive)
4,Cc1cc(NC(=O)CSCc2nc(-c3cccc(Cl)c3)oc2C)no1,96.6% (active)
5,Cc1ccc(S(=O)(=O)NCC(=O)N2CCN(c3ccccn3)CC2)cc1,3.32% (inactive)
6,c1ccc(-c2cc(-c3ccccc3)[nH]n2)cc1,-15.4% (inactive)
7,O=C(c1ccc(NS(=O)(=O)c2ccc3[nH]c(=O)[nH]c3c2)cc1)N1CCCCC1,0.0938% (inactive)
8,Cc1ccc(C(=O)OCC(=O)NCc2cc(C)c(O)c(C)c2)cc1S(=O)(=O)N1CCCCC1,14.9% (inactive)
9,CC(C)n1c(-c2cccs2)nc2ccccc21,-15.2% (inactive)
10,COc1ccc(S(=O)(=O)N2CCN(c3cnccn3)CC2)cc1,-0.305% (inactive)
11,CCc1ccc2c(c1)C1(NN=C(c3ccccc3)S1)C(=O)N2 (configuration not stated),33.8% (inactive)
12,Cc1cc(N2CCOCC2)nc(-c2ccc(Br)cc2)n1,-3.64% (inactive)
13,COCCn1c(SCC(=O)N2CCCCCC2)nc2c(c1=O)SCC2,-0.691% (inactive)
14,COc1ccc(CCNC(=S)N2CCN(S(=O)(=O)c3ccc(Cl)cc3)CC2)cc1,-0.053% (inactive)
15,COc1cc(NC(=O)COC(=O)c2cc(S(=O)(=O)N3CCOCC3)ccc2F)cc(OC)c1,-2.6% (inactive)
16,O=c1cc(CCl)nc2scc(-c3ccccc3)n12,60.8% (inactive)
17,CC1(C)C2CC[C@]3(C)C(CC=C4[C@@H]5C[C@@](C)(CO)CC[C@]5(C(=O)O)CC[C@]43C)[C@@]2(C)CC[C@@H]1O (some centres not stated),-8.21% (inactive)
18,O=C(CSc1nc(C2CC2)nc2ccccc12)Nc1ccc2c(c1)OCCO2,40.9% (inactive)
19,CN(C(=O)Cn1nnc(-c2ccc(F)cc2)n1)C1CCS(=O)(=O)C1 (configuration not stated),-4.28% (inactive)
20,O=C1N[C@H](Cc2ccccc2)C(=O)N[C@H]1Cc1cn(S(=O)(=O)c2ccccc2)c2ccccc12,-2.64% (inactive)
21,CSc1ncccc1C(=O)Nc1cccc(S(=O)(=O)N2CCOCC2)c1,-2.48% (inactive)
22,Cc1cc(N/N=C/c2ccccc2F)c2ccccc2n1,98.4% (active)
23,O=C(NCCc1ccco1)c1ccc(OCc2cn3ccccc3n2)cc1,-0.605% (inactive)

row,Structure (SMILES),inhibition
1,O=C1CCC/C=C\C[C@@H](CC(=O)N(CCO)Cc2ccccc2)C(=O)NCCO1,0.845% (inactive)
2,Cc1cccc(NC(=O)C2CCN(S(=O)(=O)c3cccc4cccnc34)CC2)c1,88.1% (active)
3,COc1ccc(Nc2ccc([N+](=O)[O-])cn2)cn1,-22.9% (inactive)
4,COC(=O)c1ccc(COc2ccc(/C=N/NC(=O)C(=O)Nc3ccc(OC)cc3)cc2OC)o1,-5.05% (inactive)
5,CC1CCCCC12NC(=O)N(CC(=O)OCC(=O)NCc1ccc(F)cc1)C2=O (configuration not stated),-8.04% (inactive)
6,CSc1nnc(-c2ccncc2)n1CCCN1CCCC1=O,98.1% (active)
7,CCCCNC(=O)Nc1c(C)cc(SC#N)cc1C,96.7% (active)
8,CCOc1ccccc1Oc1cn[nH]c1-c1ccc(OC)cc1O,59.2% (inactive)
9,CC(=O)NC1C(OCc2ccccc2)OC(COC(C)=O)C(OC(C)=O)C1OC(C)=O (configuration not stated),-6.67% (inactive)
10,C[C@H](CO)N1C[C@H](C)[C@H](CN(C)C(=O)Nc2ccc(C(F)(F)F)cc2)Oc2c(NC(=O)c3ccncc3)cccc2C1=O,-1.8% (inactive)
11,Cn1c(-c2sccc2OCc2cccc(C(F)(F)F)c2)n[nH]c1=S,1.68% (inactive)
12,CN(c1ccc(O)cc1)c1nc(-c2cccnc2)cs1,95.1% (active)
13,C=CCC(NCc1ccco1)c1ccc(OC)cc1 (configuration not stated),1.8% (inactive)
14,C=CCC(Nc1ccccc1)c1cccc(OC)c1OC (configuration not stated),98.9% (active)
15,CC(=O)Nn1cc2c(=O)n(C)c(=O)n(C)c2c1,-9.4% (inactive)
16,CCOc1cc(C(=O)Nc2ccc(S(=O)(=O)Nc3cnc4ccccc4n3)cc2)cc(OCC)c1OCC,27.5% (inactive)
17,CC(=O)C1=C(O)C(=O)N(c2cccnc2)C1c1ccc([N+](=O)[O-])cc1 (configuration not stated),36.6% (inactive)
18,CC(C)(C)Oc1ccccc1Nc1nc(NCCO)nc(N2CCCC2)n1,6.57% (inactive)
19,Cc1ccc(NC2CCCN(C(=O)CCc3cn[nH]c3)C2)cc1C (configuration not stated),98.7% (active)
20,N=C(N)SCc1cccc2ccccc12,99.3% (active)
21,COc1ccc(S(=O)(=O)Nc2ccc3c(c2)OCO3)cc1Cl,9.92% (inactive)
22,Cc1cccc(C)c1Nc1nnc(SCC(=O)Nc2sccc2C#N)s1,14.7% (inactive)
23,N#Cc1cc([N+](=O)[O-])ccc1NC(=O)COC(=O)c1cnccn1,-7.67% (inactive)

row,Structure (SMILES),inhibition
1,CCOC(=O)Cc1csc(NC(=O)CSc2nnc(-c3cccnc3)n2Cc2ccco2)n1,-5.11% (inactive)
2,O=C(CSCc1ccc([N+](=O)[O-])cc1)NCCSCc1ccccc1,-10.2% (inactive)
3,Oc1cc(O)c2c(c1)OC(c1ccc(O)c(O)c1)C(O)C2 (configuration not stated),98.2% (active)
4,Cc1ccc(-c2ccnc3[nH]n(-c4ccccc4)c(=O)c23)cc1,1.8% (inactive)
5,CCn1c(CSCc2c(Cl)cccc2Cl)n[nH]c1=S,67.9% (inactive)
6,O=[N+]([O-])c1ccc(N2CCN(CC(O)COc3ccccc3)CC2)cc1 (configuration not stated),6.12% (inactive)
7,Cc1ccc(C(=O)N/C(=C/c2cccs2)C(=O)N2CCCCC2)cc1,88.2% (active)
8,O=C(NCc1ccccc1Cl)C(=O)NCC1CCCN1S(=O)(=O)c1cccs1 (configuration not stated),-7.66% (inactive)
9,COc1ccc(S(=O)(=O)NCCCc2ccccc2)cc1,-2.65% (inactive)
10,CCN(CC)C(CNC(=O)CSc1nnnn1-c1cccc(F)c1)c1ccco1 (configuration not stated),-5.32% (inactive)
11,Cc1noc(NS(=O)(=O)c2ccc(N/C=C/C(=O)c3ccccc3)cc2)c1C,85.4% (active)
12,CC(=O)c1ccc(S(=O)(=O)Nc2ccc(-c3ccc4nncn4n3)cc2)cc1,-13.1% (inactive)
13,CC(C)Oc1ccccc1C(=O)NC(CO)C(=O)O (configuration not stated),2.33% (inactive)
14,COc1ccc(N2CCN(C(=O)CN3C(=O)COc4ccccc43)CC2)cc1,38% (inactive)
15,COc1cccc(N2CC(NS(=O)(=O)c3ccc(Cl)cc3)CC2=O)c1 (configuration not stated),-2.83% (inactive)
16,Nn1c(SCC(=O)Nc2ccc3c(c2)CCC3)nnc1C1CC1,98.6% (active)
17,COc1cc(OC)cc(-c2c(C#Cc3ccsc3)c3cc(-c4ccc(OC)cc4F)ccc3n2C)c1,-17.2% (inactive)
18,COc1ccccc1C(=O)NCCC(=O)NN1C(=O)NC2(CCCCC2)C1=O,-0.581% (inactive)
19,CC1CC(=O)Nc2ccccc2N1S(=O)(=O)c1cccs1 (configuration not stated),-4.3% (inactive)
20,O=C(OCC1O[C@@H](OC(=O)c2cc(O)c(O)c(O)c2)[C@@H](OC(=O)c2cc(O)c(O)c(O)c2)[C@@H](OC(=O)c2cc(O)c(O)c(O)c2)[C@@H]1OC(=O)c1cc(O)c(O)c(O)c1)c1cc(O)c(O)c(O)c1 (some centres not stated),98.8% (active)
21,Cc1csc(=O)n1CC(=O)Nc1ccc(S(C)(=O)=O)cc1,2.59% (inactive)
22,CCCCn1c(N)c(N(CCOC)C(=O)COc2c(C)cccc2C)c(=O)[nH]c1=O,-2.66% (inactive)
23,CN(C)c1ccc(/C=N/Nc2cc(N3CCOCC3)nc(N3CCOCC3)n2)cc1,98.8% (active)

row,Structure (SMILES),inhibition
1,Cc1ccccc1C(=O)Nc1ccc(N2CCCCCC2)cc1,68.7% (inactive)
2,Cc1ccc2nc(NC(=O)C3CSC4(C)CCC(=O)N34)sc2c1 (configuration not stated),-0.552% (inactive)
3,O=C(CCc1ccc(S(=O)(=O)N2CCOCC2)cc1)OCC(=O)c1ccc(Br)cc1,3.41% (inactive)
4,CC1(C)C/C(=N/Nc2ccc([N+](=O)[O-])cc2[N+](=O)[O-])C(C)(C)O1,-14.3% (inactive)
5,CN(C)C(=O)CSc1n[nH]c(-c2ccco2)n1,-5.75% (inactive)
6,COc1ccccc1-c1c(C#N)c(N)nc2c1CCC2,0.706% (inactive)
7,COc1ccc(-c2csc(Nc3ccc(O)cc3)n2)cc1,74.3% (inactive)
8,CN(CC(=O)Nc1ccc(F)c(F)c1F)C(=O)Cn1cnc2c1c(=O)n(C)c(=O)n2C,-6.05% (inactive)
9,CCN(CCNC(=O)C1=C(C)C(=O)OC12CCC(C)CC2)c1ccccc1 (configuration not stated),98.4% (active)
10,CCCC[C@@H]1CN=C(N)N1CCCC,4.8% (inactive)
11,CCOC(=O)C1CCN(S(=O)(=O)c2ccc3c(c2)N(C(C)=O)CCO3)CC1,25.7% (inactive)
12,O=C(Cc1ccccc1)Nc1ccc(NC(=O)c2cccnc2)cc1,-3.14% (inactive)
13,S=c1[nH]nc(-c2ccco2)n1/N=C/c1ccccc1,94.9% (active)
14,COc1cc(/C=N/NC(=O)c2cc(C)n(-c3ccc(F)cc3)c2C)cc(OC)c1O,64% (inactive)
15,CCCc1ccc(OCC(O)CN2CCN(CCO)CC2)cc1 (configuration not stated),-1.03% (inactive)
16,COc1cc(/C=N/O)cc(Br)c1OS(=O)(=O)c1ccc(C)cc1,-15% (inactive)
17,CCC(c1nnc(SCC(=O)NNC(=O)c2ccccc2)n1Cc1ccccc1)N(C)C (configuration not stated),-1.21% (inactive)
18,CCOC(=O)CSC1=C(C#N)C(c2sccc2C)CC(=O)N1 (configuration not stated),2.21% (inactive)
19,O=C(NCC(=O)N1CCCC(C(F)(F)F)C1)c1ccccc1F (configuration not stated),-7.32% (inactive)
20,CNC(C)C#Cc1ccc2sc3cc(OC)c(OC)cc3c(=O)c2c1 (configuration not stated),-24.4% (inactive)
21,CCn1c(CNC(=O)c2ccc(OC)c(OC)c2)nnc1SCC(=O)Nc1ccccc1,-2.46% (inactive)
22,S=C(Nc1ccc(Br)cc1Cl)NC1CCN(Cc2ccccc2)CC1,-0.861% (inactive)
23,Cc1ccc(N2C(=O)N3[C@@H]4c5ccccc5OC[C@@H]4[C@@H](c4ccccc4)[C@@]3(C)C2=O)cc1,3% (inactive)
